# Compound activity from PubChem.
# VDR inhibitor = Inhibitors of the vitamin D receptor (VDR): qHTS | actives 0.93% (n = 400,000) | VDR-SRC2-3 peptide fluorescence polarization, 2 h | Vitamin D3 receptor (Homo sapiens), P11473 | Potency, µM, for the others: max response, negative = inhibition, actives largely listed as inhibitors; note: % is set by controls: 0 for no effect and ±100 for the full control effect
# Target sequence (P11473 whole entry, looked up): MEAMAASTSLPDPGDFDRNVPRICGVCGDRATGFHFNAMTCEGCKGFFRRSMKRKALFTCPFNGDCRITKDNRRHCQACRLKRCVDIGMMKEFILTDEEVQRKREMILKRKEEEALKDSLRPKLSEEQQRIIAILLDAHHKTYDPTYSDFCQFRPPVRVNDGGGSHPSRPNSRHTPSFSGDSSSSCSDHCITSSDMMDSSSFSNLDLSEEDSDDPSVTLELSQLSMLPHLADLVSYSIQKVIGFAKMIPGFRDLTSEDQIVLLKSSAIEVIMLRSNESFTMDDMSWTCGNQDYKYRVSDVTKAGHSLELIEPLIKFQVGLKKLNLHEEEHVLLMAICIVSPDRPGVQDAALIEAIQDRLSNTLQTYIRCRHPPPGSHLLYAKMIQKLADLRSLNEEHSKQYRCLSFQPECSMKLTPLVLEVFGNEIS
#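 Two reagent solutions held at 4 deg C in the dark were dispensed, compounds pinned at 23 nl, and the mixture incubated 2 h at room temperature. Read-out: fluorescence polarization of VDR–SRC2-3 peptide binding.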
# Sfp inh = qHTS Assay for Inhibitors of Bacillus subtilis Sfp phosphopantetheinyl transferase (PPTase). AID 1490, 2009. actives 3.5% (n = 310,000). Potency, µM, inactives show largest response in the series, negative = inhibition, usual class: inhibitors. Biochemical Sfp PPTase activity, qHTS;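 note: the enzyme is Sfp with the accession as filed and its product quenches rhodamine fluorescence; 0% = enzyme reaction without inhibitor and -100% = no enzyme wells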
#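 Step 1, compound plus 15 nM Sfp-PPTase, 15 min, room temperature. Step 2, add rhodamine-CoA (5 uM) and BHQ-2-YbbR (12.5 uM). Step 3, read 525/598 nm fluorescence at 0 and 30 min.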
# 12-LOX inh = Primary qHTS assay for inhibitors of human arachidonate 12S-lipoxygenase (ALOX12): Round 2. Potency, µM (doses to about 108 µM), without a hit: top-dose activity change, negative = inhibition, usual class: inhibitors. actives 1.1% (n = 580,000). purified 12hLO, xylenol orange hydroperoxide absorbance. AID 1671190, 2021; note: % is set by controls: 0 for no effect and ±100 for the full control effect
#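 Hydroperoxide product was detected by ferrous iron/xylenol orange as the 573 to 405 nm absorbance ratio. Arachidonic acid at 40 uM (final) was turned over for 30 min at room temperature by 150 nM human 12hLO, pH 7.0 Hepes buffer, after 15 min compound preincubation.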
# GRP78 ERSR act = qHTS for Inducers of the Endoplasmic Reticulum Stress Response (ERSR) in Human Glioma: qHTS; U87-MG GRP78 promoter luciferase reporter, 16 h; actives 0.02% (n = 420,000); AID 602332, 2012; Potency, µM, for the others: at the top dose activation, hits mostly activators; note: series mostly up to about 76 µM; % of control where 0% means no effect; nearly all actives have a fitted effect of over 35% in size
#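 ERSR induction read as luciferase luminescence (Bright-Glo, 10 min at room temperature) in stably transfected human U87-MG glioma cells exposed to compounds for 16 h, using GRP78 as sensor.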
# G9a block = qHTS Assay for Inhibitors of Histone Lysine Methyltransferase G9a | Potency, µM (top dose mostly 102 µM), without a hit: at the highest dose activity, negative = inhibition, actives largely listed as inhibitors | actives 8.8% (n = 350,000) | G9a H3K9 monomethylation, AlphaScreen, 2 h | Histone-lysine N-methyltransferase EHMT2 (Homo sapiens), Q96KQ7; note: % is set by controls: 0 for no effect and ±100 for the full control effect; nearly all actives have a fitted effect of over 75% in size
# Target sequence (Q96KQ7 913-1193 limits assumed): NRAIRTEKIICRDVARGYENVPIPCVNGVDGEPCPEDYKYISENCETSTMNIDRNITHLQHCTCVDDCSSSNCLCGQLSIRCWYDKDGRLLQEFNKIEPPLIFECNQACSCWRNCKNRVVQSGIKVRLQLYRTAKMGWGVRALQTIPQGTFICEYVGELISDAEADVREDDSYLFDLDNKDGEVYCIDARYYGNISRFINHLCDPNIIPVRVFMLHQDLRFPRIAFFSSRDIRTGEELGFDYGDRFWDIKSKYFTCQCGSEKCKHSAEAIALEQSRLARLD
#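 G9a (20 nM) preincubated 15 min RT with compounds, then 500 nM biotinylated H3K9 peptide and 20 uM SAM added; 2 h RT reaction. Monomethyl-H3K9 product detected by AlphaScreen with anti-H3K9me1 antibody, streptavidin donor and anti-rabbit IgG acceptor beads.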
# The depositor's hits bear a star; ? = inconclusive; . = not tested or not shown; [ ] = another dose, or the depositor's remark. The full list was thinned out, with hits kept by preference. Calls come from the whole dose curve; as a rule, active = well fitted curve in the direction sought with a large enough effect; inconclusive = small, poorly fitted or top-dose-only effect, or another doubt; inactive = no such curve, though single readings can be large; an effect the other way counts as inactive or inconclusive. Potency is the fitted concentration of half-maximal effect.
SMILES,VDR inhibitor,Sfp inh,12-LOX inh,GRP78 ERSR act,G9a block
COC(=O)c1[nH]c2cc(OC)ccc2c1N=CN(C)C,-7%,-10%,14%,-5%,40µM*
CN(CC(=O)Nc1cccc(F)c1)CC(=O)N(C)C1(C#N)CCCCC1,.,.,-26%,.,.
CCc1nncn1C1CCN(S(=O)(=O)c2ccc(Cl)c(C)c2)CC1,.,.,28%,.,.
O=C(O)c1c2c(nc3ccc(F)cc13)CCC2,-4%,10%,?,-3%,-22%[59 µM]
CC(=NNC(=S)SCc1ccccc1)c1ccccn1,-27%,.,?,-1%,.
COc1ccc(-c2cc(C(F)(F)F)n3ncc(C(=O)NCc4ccco4)c3n2)cc1,-6%,56µM*,0%,-4%,3%[59 µM]
O=C(c1ccccc1F)N1CCC(N2CCCCCC2)CC1,9%,10%,0%,-3%,7.1µM*
COC(=O)C(C)n1nnc2sc(-c3ccccc3)cc2c1=O (configuration not stated),2%,-6%,-5%,-1%,7%
N=c1n(CCN2CCCC2)c2ccccc2n1CC(O)c1ccco1 (configuration not stated),13%,7%,-24%,1%,?
Cc1ccc(S(=O)(=O)/N=C2/NC(=O)/C(=C/c3ccc(Br)o3)S2)cc1,?,3%,1µM*,-2%,?
COc1ccc(N2CCCn3c2nc2c3c(=O)n(CCCc3ccccc3)c(=O)n2C)cc1,.,3%,0%,.,10µM*
O=C1Nc2ccccc2OC1CC(=O)N1CCN(c2cccc(C(F)(F)F)c2)CC1 (configuration not stated),-22%,-16%,2%,-1%,35µM*
Cc1cc(OCC(=O)N(Cc2ccc(N(C)C)cc2)Cc2ccco2)cc(C)c1Cl,6%,.,-29%,.,11µM*
Cc1ccc(CNC(=O)CN2C(=O)c3ccccc3S2(=O)=O)cc1,0%,10%,-18%,2%,15%
Cc1ccc(S(=O)(=O)N2CCN(C(=O)c3cccc(-n4cccc4)c3)CC2)cc1,10%,.,?,-2%,50µM*
O=c1[nH]cnc2c1nc(SCc1cccc(Cl)c1)n2-c1ccccc1,.,.,-12%,.,.
Cc1ccc(C)c(N2CCN(C(=O)Cn3cccc3)CC2)c1,10%,2%,-14%,-4%,50µM*
CC1CN(C(=O)COC(=O)c2cc(=O)[nH]c3ccccc23)CCO1 (configuration not stated),.,.,-1%,.,.
CC(C)N(C)CCNC(=O)Nc1ccccc1C(F)(F)F,.,.,63%,.,.
c1ccc2c(c1)nnn2Cc1nnc2sc(-c3ccc4c(c3)OCCO4)nn12,8%,18µM*,?,-1%,?
O=C1C2CCCN2C(c2ccccc2)N1c1ccc(F)cc1 (configuration not stated),-5%,-5%,1%,-4%,-21%
Cc1sc(N)nc1-c1cccs1,27%,4%,0%,-2%,?
Cc1c(Cl)cccc1NC(=S)Nn1cnnc1,79µM*,22µM*,?,-3%,8.9µM*
Brc1ccccc1/C=N/N(c1ccccc1)c1ccccc1,.,.,7%,.,.
O=C(O)C1Cc2ccccc2CN1C(=O)COc1ccc(Cl)cc1 (configuration not stated),9%,21%,-65%,-3%,45µM*
SMILES,VDR inhibitor,Sfp inh,12-LOX inh,GRP78 ERSR act,G9a block
S=c1[nH]nc(-c2cc(-c3ccccn3)nc3ccccc23)o1,-22%,-8%,-19%,-1%,?
CCOc1cc(/C=N/Nc2nc(-c3cccc(S(=O)(=O)N4CCCC4)c3)cs2)ccc1O,-8%,?,-14%,-6%,35µM*
COc1cccc(NC(=O)c2ncoc2-c2ccc(OC)c(OC)c2)c1,.,.,4%,.,.
COc1ccc(NC(=O)c2ccccc2Sc2ccc(NC(C)=O)nc2)cc1,5%,11%,?,-5%,20µM*
O=C1CC(Sc2cccs2)C(=O)N1c1ccccc1 (configuration not stated),-22%,-29%,-11%,-7%,.
OC1CC(c2cc(N3CCN(c4nsc5ccccc45)CC3)ncn2)C1 (configuration not stated),.,.,36%,.,.
Cc1ccc(CNc2ncc(-c3ccc4c(c3)OCO4)n2C)cc1,-4%,-25%,?,-4%,16µM*
O=S(=O)(Nc1ccc(-c2cn3c(n2)SCC3)cc1)c1ccccc1F,4%,-4%,393%,5%,?
CCOCc1[nH]c(=S)[nH]c(=O)c1Cc1ccc(OCC)cc1,-16%,?,?,-2%,.
COc1cccc(-n2c(-c3ccc4[nH]c(C)c(C)c4c3)n[nH]c2=S)c1,-15%,?,?,1%,.
COc1cccc(N2C(=O)NC(=NC3CCCC3)C23CCCN(Cc2ccccc2)C3)c1 (configuration not stated),.,.,1%[6.33 µM],.,.
CCN1CCN(c2oc(-c3ccccc3)nc2S(=O)(=O)c2ccc(C)cc2)CC1,-11%,.,-17%,-5%,40µM*
O=C(c1cccs1)N(Cc1ccc2[nH]ccc2c1)C1CC1,.,.,-67%,.,.
Cc1ccc(CN2C(=O)C3CCCN3c3ccc(C#N)cc32)cc1 (configuration not stated),.,4%,.,.,20µM*
COc1ccc(NC(=O)CCCN2C(=O)/C(=C\c3ccco3)SC2=S)cc1,4%,?,?,-7%,-7%[59 µM]
O=C(NCCc1c[nH]c2ccccc12)/C(=C/c1ccco1)NC(=O)c1ccco1,-10%,29%,-29%,-4%,-2%
Cc1oc(-c2cc(F)ccc2F)nc1CN1CCN(c2ncnc3ccccc23)CC1,-20%,40µM*,8%,-3%,.
NC(=O)NC(=O)C(Nc1ccc(N2CCCCC2)cc1)c1ccccc1 (configuration not stated),-13%,-17%,-27%,6%,16µM*
COc1ccc(CNc2ncc(-c3ccccc3)n2C)c2ccccc12,6%,-24%,10µM*,-6%,.
CC(OC(=O)c1ccccc1NCCO)C(=O)NCC(=O)Nc1ccc(F)c(F)c1F (configuration not stated),-15%,11%,-22%,-4%,28µM*
CCOC(=O)N1CCC(N2CCN(S(=O)(=O)c3ccc([N+](=O)[O-])cc3)CC2)CC1,16%,?,?,-1%,11µM*
CC(=O)CC1(C(C#N)C#N)C(=O)Nc2ccccc21 (configuration not stated),.,.,-22%,.,.
CC(=O)c1cc(C(=O)N2CCCC(CCc3ccccc3C)C2)[nH]n1 (configuration not stated),.,.,72%,.,.
COCC(C)NCC(=O)NC(C)CCc1ccccc1 (configuration not stated),-13%,-16%,?,-3%,8.9µM*
CCOc1ccc(OCC(=O)Nc2ccc3oc(C)nc3c2)cc1,.,.,0%,.,.
